The source of these data is ChEMBL document CHEMBL2218924, “A broad activity screen in support of a chemogenomic map for kinase signalling research and drug discovery” (Biochem J, 2013).

Assay [1] concerns the target Serine/threonine-protein kinase SIK1 (Homo sapiens) (UniProt P57059). To be noted: at 10 µM.
Assay [2] concerns the target SRSF protein kinase 1 (Homo sapiens) (UniProt Q96SB4). The conditions noted are these: at 1 µM.
Assay [3] shares this target. The conditions noted are these: at 10 µM.
Assay [4] deals with SRSF protein kinase 2 (Homo sapiens) (UniProt P78362). To be noted: at 1 µM.
The target is the same in assay [5]. The conditions noted are these: at 10 µM.
The target in assay [6] is Serine/threonine-protein kinase 33 (Homo sapiens) (UniProt Q9BYT3). To be noted: at 1 µM.
The target is the same in assay [7]. To be noted: at 10 µM.
Assay [8] deals with Serine/threonine-protein kinase PLK2 (Homo sapiens) (UniProt Q9NYY3). To be noted: at 1 µM.
For assay [9] the target is unchanged. To be noted: at 10 µM.
The target in assay [10] is Tyrosine-protein kinase SYK (Homo sapiens) (UniProt P43405). The conditions noted are these: at 1 µM.
For assay [11] the target is unchanged. The conditions noted are these: at 10 µM.
Assay [12] deals with T1, Mitogen-activated protein kinase kinase kinase 7 (Homo sapiens) (UniProt O43318).
T1 sequence (whole entry): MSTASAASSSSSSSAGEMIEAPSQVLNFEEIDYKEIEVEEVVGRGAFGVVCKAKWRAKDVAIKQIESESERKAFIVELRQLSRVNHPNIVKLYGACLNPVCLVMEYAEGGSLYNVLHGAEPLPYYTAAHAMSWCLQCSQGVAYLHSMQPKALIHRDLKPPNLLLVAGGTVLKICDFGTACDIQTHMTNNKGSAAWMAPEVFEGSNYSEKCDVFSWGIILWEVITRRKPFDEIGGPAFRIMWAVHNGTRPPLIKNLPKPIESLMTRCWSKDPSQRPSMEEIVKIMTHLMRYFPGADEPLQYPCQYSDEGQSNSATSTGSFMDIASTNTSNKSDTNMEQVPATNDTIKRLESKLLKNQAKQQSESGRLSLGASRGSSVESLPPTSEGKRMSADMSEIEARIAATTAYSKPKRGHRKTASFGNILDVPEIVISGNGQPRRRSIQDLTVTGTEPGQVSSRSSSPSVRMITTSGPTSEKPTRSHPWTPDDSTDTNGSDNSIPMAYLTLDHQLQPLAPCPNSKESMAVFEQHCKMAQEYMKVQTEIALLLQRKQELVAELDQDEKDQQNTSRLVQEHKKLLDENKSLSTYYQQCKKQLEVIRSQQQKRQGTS
To be noted: at 1 µM.

In assay [13] the target is T1, Mitogen-activated protein kinase kinase kinase 7 (Homo sapiens). To be noted: at 10 µM.
In assay [14] the target is T2, Serine/threonine-protein kinase TAO1 (Homo sapiens) (UniProt Q7L7X3).
T2 sequence (whole entry): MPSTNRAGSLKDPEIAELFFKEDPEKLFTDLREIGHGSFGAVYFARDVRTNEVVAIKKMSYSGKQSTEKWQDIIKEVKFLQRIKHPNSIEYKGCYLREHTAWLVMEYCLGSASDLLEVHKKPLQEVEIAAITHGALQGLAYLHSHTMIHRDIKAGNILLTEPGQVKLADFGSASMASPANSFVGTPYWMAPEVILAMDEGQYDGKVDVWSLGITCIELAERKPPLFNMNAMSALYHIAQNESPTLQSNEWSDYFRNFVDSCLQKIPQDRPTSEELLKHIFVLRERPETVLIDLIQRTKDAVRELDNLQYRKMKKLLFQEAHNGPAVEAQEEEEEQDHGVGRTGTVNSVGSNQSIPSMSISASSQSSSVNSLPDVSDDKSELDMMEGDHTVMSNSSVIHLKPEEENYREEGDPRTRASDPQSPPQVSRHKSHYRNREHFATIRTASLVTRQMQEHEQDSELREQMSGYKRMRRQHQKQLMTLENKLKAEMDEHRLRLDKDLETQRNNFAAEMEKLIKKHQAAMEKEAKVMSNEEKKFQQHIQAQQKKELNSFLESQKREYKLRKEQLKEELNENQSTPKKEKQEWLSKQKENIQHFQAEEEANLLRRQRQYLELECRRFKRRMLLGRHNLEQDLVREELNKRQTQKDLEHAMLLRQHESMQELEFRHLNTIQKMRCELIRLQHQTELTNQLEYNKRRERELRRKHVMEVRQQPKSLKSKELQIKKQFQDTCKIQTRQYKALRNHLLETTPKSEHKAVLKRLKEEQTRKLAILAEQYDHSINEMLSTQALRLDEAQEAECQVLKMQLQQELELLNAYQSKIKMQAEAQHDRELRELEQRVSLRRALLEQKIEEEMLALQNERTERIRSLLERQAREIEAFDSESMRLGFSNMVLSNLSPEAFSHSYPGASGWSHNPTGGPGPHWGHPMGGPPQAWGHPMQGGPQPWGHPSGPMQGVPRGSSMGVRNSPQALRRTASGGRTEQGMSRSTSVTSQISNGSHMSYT
The conditions noted are these: at 1 µM.

The target of assay [15] is T2, Serine/threonine-protein kinase TAO1 (Homo sapiens). The conditions noted are these: at 10 µM.
In assay [16] the target is T3, Serine/threonine-protein kinase TAO2 (Homo sapiens) (UniProt Q9UL54).
T3 sequence (whole entry): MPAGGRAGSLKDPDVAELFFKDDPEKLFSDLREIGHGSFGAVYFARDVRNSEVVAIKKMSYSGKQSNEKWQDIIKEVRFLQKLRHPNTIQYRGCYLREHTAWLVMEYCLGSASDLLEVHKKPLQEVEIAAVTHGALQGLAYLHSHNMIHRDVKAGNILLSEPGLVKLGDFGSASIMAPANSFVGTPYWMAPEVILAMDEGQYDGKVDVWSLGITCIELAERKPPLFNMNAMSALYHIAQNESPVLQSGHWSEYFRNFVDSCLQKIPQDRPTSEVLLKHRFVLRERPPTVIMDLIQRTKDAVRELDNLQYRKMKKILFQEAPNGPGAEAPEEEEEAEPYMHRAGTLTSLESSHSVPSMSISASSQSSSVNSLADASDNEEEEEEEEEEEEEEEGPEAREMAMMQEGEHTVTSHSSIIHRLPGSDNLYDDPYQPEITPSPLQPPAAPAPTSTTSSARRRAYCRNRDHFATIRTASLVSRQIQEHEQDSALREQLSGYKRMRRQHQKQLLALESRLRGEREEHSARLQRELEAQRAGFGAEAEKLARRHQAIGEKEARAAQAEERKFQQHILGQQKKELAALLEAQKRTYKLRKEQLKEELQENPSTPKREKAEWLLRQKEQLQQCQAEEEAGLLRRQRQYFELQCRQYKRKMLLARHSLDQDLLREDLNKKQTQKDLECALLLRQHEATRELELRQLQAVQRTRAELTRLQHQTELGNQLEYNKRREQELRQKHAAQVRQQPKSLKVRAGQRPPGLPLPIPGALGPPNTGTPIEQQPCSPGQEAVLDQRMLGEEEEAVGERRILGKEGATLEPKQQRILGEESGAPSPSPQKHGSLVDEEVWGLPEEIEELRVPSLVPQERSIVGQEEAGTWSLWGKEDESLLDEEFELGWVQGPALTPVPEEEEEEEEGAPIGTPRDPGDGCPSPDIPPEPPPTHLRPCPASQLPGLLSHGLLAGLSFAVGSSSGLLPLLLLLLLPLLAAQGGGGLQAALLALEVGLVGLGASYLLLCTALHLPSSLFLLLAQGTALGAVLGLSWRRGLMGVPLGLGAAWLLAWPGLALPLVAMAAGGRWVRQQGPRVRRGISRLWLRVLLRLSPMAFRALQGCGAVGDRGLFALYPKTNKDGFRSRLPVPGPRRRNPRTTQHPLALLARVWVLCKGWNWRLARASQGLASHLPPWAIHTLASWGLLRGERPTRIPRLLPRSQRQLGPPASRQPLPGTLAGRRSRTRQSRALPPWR
The conditions noted are these: at 1 µM.

In assay [17] the target is T3, Serine/threonine-protein kinase TAO2 (Homo sapiens). To be noted: at 10 µM.
Assay [18] has as its target T4, Serine/threonine-protein kinase TAO3 (Homo sapiens) (UniProt Q9H2K8).
T4 sequence (whole entry): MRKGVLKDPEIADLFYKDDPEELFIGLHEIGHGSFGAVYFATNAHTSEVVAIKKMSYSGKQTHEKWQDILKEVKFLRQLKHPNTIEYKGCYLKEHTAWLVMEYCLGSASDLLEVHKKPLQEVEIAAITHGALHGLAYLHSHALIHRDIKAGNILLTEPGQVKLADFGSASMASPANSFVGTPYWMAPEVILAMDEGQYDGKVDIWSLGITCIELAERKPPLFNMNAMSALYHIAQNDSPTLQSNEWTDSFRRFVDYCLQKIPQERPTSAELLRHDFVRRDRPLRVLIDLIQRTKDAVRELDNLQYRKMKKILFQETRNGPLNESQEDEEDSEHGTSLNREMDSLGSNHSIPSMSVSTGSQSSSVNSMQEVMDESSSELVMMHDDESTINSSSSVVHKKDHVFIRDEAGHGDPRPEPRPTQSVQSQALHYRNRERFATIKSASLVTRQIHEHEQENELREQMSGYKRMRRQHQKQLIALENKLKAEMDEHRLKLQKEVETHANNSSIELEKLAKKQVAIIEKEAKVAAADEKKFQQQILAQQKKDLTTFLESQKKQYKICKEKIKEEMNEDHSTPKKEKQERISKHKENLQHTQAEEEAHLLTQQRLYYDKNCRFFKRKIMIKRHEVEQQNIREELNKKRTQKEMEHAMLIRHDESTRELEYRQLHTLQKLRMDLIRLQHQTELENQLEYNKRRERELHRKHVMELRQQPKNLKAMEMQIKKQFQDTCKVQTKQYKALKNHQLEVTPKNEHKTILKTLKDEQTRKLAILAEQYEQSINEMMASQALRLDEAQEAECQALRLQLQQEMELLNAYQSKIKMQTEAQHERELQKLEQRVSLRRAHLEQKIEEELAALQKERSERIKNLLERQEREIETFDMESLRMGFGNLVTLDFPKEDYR
The conditions noted are these: at 1 µM.

Assay [19] addresses T4, Serine/threonine-protein kinase TAO3 (Homo sapiens). To be noted: at 10 µM.
In assay [20] the target is T5, Serine/threonine-protein kinase TBK1 (Homo sapiens) (UniProt Q9UHD2).
T5 sequence (whole entry): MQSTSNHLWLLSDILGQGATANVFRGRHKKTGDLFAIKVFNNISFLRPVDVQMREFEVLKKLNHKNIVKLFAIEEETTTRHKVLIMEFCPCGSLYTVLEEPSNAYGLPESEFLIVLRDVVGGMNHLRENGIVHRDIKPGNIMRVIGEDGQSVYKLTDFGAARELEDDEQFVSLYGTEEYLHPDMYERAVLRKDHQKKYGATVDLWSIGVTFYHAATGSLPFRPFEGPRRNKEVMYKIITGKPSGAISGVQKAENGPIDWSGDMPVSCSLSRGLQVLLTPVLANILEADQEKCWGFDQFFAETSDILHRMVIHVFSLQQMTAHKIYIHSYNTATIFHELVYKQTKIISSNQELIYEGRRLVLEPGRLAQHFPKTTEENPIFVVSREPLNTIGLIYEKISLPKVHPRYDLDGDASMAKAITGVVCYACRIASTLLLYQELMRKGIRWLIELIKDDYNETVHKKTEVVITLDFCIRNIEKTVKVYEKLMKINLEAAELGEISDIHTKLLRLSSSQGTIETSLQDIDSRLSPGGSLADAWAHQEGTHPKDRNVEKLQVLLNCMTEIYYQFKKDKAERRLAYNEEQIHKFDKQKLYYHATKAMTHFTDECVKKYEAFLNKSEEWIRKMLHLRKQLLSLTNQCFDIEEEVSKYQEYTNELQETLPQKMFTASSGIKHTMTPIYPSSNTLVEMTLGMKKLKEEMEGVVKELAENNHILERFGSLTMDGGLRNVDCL
The conditions noted are these: at 1 µM.

Sequence of Serine/threonine-protein kinase SIK1 (Homo sapiens) (P57059 whole entry): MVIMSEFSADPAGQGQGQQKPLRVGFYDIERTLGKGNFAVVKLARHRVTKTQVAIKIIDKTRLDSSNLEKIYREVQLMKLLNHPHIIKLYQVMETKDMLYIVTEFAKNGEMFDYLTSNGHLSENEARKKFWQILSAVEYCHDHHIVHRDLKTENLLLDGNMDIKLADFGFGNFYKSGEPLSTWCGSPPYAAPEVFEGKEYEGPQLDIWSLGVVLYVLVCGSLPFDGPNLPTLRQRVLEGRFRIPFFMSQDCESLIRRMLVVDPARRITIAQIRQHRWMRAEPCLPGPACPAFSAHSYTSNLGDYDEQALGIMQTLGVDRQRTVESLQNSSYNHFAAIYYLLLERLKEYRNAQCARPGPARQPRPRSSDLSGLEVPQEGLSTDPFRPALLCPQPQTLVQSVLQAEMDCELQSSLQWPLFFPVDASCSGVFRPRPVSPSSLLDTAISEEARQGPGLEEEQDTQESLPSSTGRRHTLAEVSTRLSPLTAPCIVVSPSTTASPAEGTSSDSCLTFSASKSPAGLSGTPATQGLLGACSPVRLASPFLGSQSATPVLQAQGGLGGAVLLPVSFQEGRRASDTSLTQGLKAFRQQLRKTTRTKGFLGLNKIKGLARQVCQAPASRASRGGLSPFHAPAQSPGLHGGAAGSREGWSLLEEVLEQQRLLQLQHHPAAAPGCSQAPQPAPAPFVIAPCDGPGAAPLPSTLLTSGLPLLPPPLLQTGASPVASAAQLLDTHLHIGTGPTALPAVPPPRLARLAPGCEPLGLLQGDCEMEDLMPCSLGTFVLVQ
Sequence of SRSF protein kinase 2 (Homo sapiens) (P78362 whole entry, looked up): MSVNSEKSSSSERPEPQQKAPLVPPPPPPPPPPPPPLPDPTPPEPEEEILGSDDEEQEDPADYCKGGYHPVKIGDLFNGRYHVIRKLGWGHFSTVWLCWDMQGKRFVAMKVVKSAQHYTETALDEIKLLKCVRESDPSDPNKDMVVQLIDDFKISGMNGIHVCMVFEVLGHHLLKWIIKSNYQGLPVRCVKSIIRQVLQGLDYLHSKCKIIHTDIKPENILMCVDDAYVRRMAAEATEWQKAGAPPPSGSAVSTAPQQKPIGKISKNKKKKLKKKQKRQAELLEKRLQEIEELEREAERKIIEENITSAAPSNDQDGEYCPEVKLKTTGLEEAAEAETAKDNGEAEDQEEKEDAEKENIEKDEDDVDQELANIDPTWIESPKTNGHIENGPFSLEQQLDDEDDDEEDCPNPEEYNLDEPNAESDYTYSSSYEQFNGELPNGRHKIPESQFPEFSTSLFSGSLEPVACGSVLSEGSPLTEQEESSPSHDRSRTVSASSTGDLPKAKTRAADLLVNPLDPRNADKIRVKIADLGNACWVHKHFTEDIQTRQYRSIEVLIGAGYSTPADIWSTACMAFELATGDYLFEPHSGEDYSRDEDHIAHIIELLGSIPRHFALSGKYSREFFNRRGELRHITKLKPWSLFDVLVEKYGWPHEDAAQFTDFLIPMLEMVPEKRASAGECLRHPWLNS
Sequence of SRSF protein kinase 1 (Homo sapiens) (Q96SB4 whole entry): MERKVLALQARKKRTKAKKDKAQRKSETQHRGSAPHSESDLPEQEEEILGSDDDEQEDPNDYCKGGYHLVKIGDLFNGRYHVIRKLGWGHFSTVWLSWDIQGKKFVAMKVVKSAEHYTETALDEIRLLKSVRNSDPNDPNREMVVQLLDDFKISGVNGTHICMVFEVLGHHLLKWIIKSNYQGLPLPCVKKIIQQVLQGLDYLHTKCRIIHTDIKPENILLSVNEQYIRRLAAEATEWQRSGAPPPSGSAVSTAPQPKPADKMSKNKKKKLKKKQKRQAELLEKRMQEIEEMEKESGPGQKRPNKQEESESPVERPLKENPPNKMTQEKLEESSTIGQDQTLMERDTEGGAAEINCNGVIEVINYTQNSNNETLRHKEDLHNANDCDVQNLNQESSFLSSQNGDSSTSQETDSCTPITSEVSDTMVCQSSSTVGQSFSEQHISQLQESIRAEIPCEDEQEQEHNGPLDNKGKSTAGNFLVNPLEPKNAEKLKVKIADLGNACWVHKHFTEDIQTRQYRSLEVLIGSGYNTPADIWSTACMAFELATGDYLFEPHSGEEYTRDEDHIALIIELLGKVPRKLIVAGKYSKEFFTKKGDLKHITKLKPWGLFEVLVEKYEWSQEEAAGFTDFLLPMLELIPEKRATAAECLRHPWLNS
Sequence of Serine/threonine-protein kinase 33 (Homo sapiens) (Q9BYT3 whole entry, looked up): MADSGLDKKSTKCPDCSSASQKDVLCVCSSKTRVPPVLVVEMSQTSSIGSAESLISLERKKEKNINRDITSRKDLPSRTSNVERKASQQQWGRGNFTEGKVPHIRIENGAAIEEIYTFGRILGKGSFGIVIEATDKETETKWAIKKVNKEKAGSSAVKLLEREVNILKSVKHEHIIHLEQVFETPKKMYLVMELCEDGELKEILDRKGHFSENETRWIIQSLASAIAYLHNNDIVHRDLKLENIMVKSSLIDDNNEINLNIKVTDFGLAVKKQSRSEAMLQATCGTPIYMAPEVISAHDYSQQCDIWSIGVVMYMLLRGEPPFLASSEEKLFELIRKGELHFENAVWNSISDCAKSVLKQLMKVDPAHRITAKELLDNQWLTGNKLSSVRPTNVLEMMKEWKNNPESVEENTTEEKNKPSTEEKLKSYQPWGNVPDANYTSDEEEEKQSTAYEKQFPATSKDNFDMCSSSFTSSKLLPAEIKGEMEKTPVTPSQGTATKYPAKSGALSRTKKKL
Sequence of Serine/threonine-protein kinase PLK2 (Homo sapiens) (Q9NYY3 whole entry, looked up): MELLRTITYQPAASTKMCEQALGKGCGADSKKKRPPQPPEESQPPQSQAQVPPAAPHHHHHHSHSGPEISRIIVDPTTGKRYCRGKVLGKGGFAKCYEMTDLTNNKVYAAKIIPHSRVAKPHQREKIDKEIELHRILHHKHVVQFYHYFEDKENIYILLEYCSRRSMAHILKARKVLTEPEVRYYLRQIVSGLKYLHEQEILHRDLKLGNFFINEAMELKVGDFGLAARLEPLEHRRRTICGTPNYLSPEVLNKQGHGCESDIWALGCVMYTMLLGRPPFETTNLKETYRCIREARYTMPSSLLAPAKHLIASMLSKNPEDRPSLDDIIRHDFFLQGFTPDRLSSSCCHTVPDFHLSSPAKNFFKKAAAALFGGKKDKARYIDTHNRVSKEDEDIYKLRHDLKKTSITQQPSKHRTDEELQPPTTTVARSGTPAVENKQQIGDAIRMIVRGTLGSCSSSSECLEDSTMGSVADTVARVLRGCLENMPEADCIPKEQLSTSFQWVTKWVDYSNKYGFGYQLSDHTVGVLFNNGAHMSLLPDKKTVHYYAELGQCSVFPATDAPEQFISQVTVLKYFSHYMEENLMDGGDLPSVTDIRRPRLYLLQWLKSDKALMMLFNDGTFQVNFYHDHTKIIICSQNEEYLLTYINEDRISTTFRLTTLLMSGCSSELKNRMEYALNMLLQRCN

Consider `O=C1NC(=O)/C(=C\c2ccc3nccnc3c2)S1`, for which the residual activity in [1] was determined as 83%; in assay [2], 99%; in assay [3] it was 49%; in [4], 96%; in assay [5], 58%; in assay [6], 86%. Moreover, the residual activity in assay [7] amounted to 53%; in assay [8] it was 94%; in assay [9], 73%; in assay [10] it was 104%; in assay [11], 92%; in [12], 94%. For the same compound, the residual activity was found to be 93% in assay [13]; 71% in [14]; 14% in assay [15]; 99% in assay [16]; 44% in assay [17]; 72% in assay [18]. Further, the residual activity in assay [19] came out at 16%; in [20], 56%.

On to `COc1ccc(S(=O)(=O)N(CCO)c2ccccc2CN(C)C/C=C/c2ccc(Cl)cc2)cc1`, for which the residual activity in assay [1] stood at 79%; in [2] it was 117%; in assay [3], 96%; in assay [4], 105%; in [5], 81%; in [6], 93%. The residual activity was 91% in assay [7]; 99% in assay [9]; 97% in assay [10]; 69% in [11]; 93% in assay [12]; 82% in assay [13]. The residual activity amounted to 97% in assay [14]; 83% in [15]; 105% in assay [16]; 88% in [17]; 86% in assay [18]; 84% in assay [19]. In assay [20], the residual activity amounted to 73%.

Take `N#Cc1cnc2cnc(NCc3cccnc3)cc2c1Nc1ccc(F)c(Cl)c1`: the residual activity in assay [1] was 97%; in assay [2], 100%; in [3], 78%; in assay [4], 102%; in [5], 76%; in [6], 99%. For the same compound, the residual activity turned out to be 77% in assay [7]; 101% in [8]; 101% in [9]; 2% in assay [10]; 2% in assay [11]; 87% in [13]. Moreover, the residual activity in [18] turned out to be 18%; in assay [19] it was 7%; in assay [20], 5%.
